Screening data (PubChem)
An excerpt weighted towards active compounds, which were near 6.8% of everything screened.
Spn DPM-DC inh: S. pneumoniae DPM-DC inhibition | 65,000 compounds, 0.49% hits | purified DPM-DC, PK/LDH coupled NADH fluorescence | calls only at 10 µM;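 active means the 320 compounds with the highest percent inhibition in the single-dose primary screen, excluding strongly autofluorescent ones, cut at about 32% in these data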;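 further: kinetic rate of NADH fluorescence loss reporting ADP formed by the decarboxylase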
PMK inhibit: blocks S. pneumoniae phosphomevalonate kinase; purified PMK, PK/LDH-coupled NADH absorbance 340 nm; inhibition, % at 10 µM; 65,000 compounds, 0.49% hits; AID 539;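 active means top-ranked compounds by inhibition in the single 10 µM screen, taking a fixed number of the strongest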
NADH coupling: inhibitors of enzymes used to reach an NAD/NADH endpoint; coupled PK/LDH NADH assays, four targets; IC50, µM (titrated, usually from 10 µM); 65,000 compounds, 0.02% hits; AID 774;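 active means single-dose screening hits from any of four coupled enzyme assays that gave an IC50 when retested across doses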;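 further: the DPM-DC format reads NADH fluorescence rather than 340 nm absorbance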
MK inhibit: S. pneumoniae mevalonate kinase inhibition; purified MK, PK/LDH-coupled NADH absorbance 340 nm; inhibition, % at 10 µM; 65,000 compounds, 0.48% hits;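 active means ranked among the strongest by inhibition in the single 10 µM screen, a fixed top-ranked set picked for dose follow-up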
Autofluor 339: intrinsic fluorescence of library compounds, ex339/em460 – biochemical, MLSMR library, data from DPM-DC assay, artefact control, profiling panel; compound autofluorescence, ex339/em460 nm, NADH buffer; hits give high values; 1 = no-compound wells, NADH background; AID 709; 65,000 compounds, 5.5% hits; fluorescence fold increase at 10 µM;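 active means at 10 µM, mean starting fluorescence two-fold or more over control wells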;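 further: signal is the first read of a kinetic run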
A340 absorber: absorbance at 340 nm | fold change at 10 µM | 65,000 tested, under 10 active | compound absorbance at 340 nm, fold over control | AID 708;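 active means at 10 µM dose, initial 340 nm absorbance at least 2 fold that of control wells; inactive means change under 2 fold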;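 further: initial absorbance extrapolated from kinetic A340 decline of NADH oxidation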
A number is an active result.

`CCCn1c(NC(=O)c2ccccc2)nc2ccccc21` gave Spn DPM-DC inh inactive, PMK inhibit inactive, NADH coupling inactive, MK inhibit inactive, Autofluor 339 inactive and A340 absorber inactive.
For O=C(c1ccccc1)c1coc2ccc(O)c(CN3CCOCC3)c12 the results were Spn DPM-DC inh inactive, PMK inhibit inactive, NADH coupling inactive, MK inhibit inactive, Autofluor 339 inactive and A340 absorber inactive.
CCOC(=O)Cn1c(C)c(C#N)c2ccccc21 was read as Spn DPM-DC inh inactive, PMK inhibit inactive, NADH coupling inactive, MK inhibit inactive, Autofluor 339 inactive and A340 absorber inactive.
Screening Cc1ccc(S(=O)(=O)c2cc3c(=O)n4ccccc4nc3n(Cc3ccco3)c2=N)cc1 returned PMK inhibit inactive, NADH coupling inactive, MK inhibit inactive, Autofluor 339 3.6 and A340 absorber inactive.
CCOC(=O)c1c(C)oc2ccc(NS(=O)(=O)c3ccc4c5c(cccc35)C(=O)N4)cc12 was read as Spn DPM-DC inh inactive, PMK inhibit inactive, NADH coupling inactive, MK inhibit inactive, Autofluor 339 inactive and A340 absorber inactive.
COc1ccccc1Oc1coc2c(CN3CCN(C)CC3)c(O)ccc2c1=O was read as PMK inhibit inactive, NADH coupling inactive, MK inhibit inactive, Autofluor 339 3 and A340 absorber inactive.
Screening Clc1ccc(Cn2cccc2C2=NCCO2)cc1 returned Spn DPM-DC inh inactive, PMK inhibit inactive, NADH coupling inactive, MK inhibit inactive, Autofluor 339 inactive and A340 absorber inactive.
Screening COc1cc2[nH]c3c(N4CCN(c5ccccn5)CC4)ncnc3c2cc1OC returned PMK inhibit inactive, NADH coupling inactive, MK inhibit inactive, Autofluor 339 3.7 and A340 absorber inactive.
Screening Cc1ccccc1NC(=O)c1nc[nH]c1C(=O)NCc1ccccc1 returned Spn DPM-DC inh inactive, PMK inhibit inactive, NADH coupling inactive, MK inhibit inactive, Autofluor 339 inactive and A340 absorber inactive.
Screening O=C(c1cccn2c(=O)c3ccccc3nc12)N1CCN(Cc2ccc3c(c2)OCO3)CC1 returned PMK inhibit inactive, NADH coupling inactive, MK inhibit inactive, Autofluor 339 5 and A340 absorber inactive.
`Cc1nnc(NC(=O)c2ccco2)s1` gave Spn DPM-DC inh inactive, PMK inhibit inactive, NADH coupling inactive, MK inhibit inactive, Autofluor 339 inactive and A340 absorber inactive.
Screening CN(C(=O)c1cnccn1)c1nnc(-c2cccnc2)s1 returned Spn DPM-DC inh inactive, PMK inhibit 30, NADH coupling inactive, MK inhibit inactive, Autofluor 339 inactive and A340 absorber inactive.
`CC(C)Oc1ccc2c(=O)c(-c3ccccc3)coc2c1` gave Spn DPM-DC inh inactive, PMK inhibit inactive, NADH coupling inactive, MK inhibit inactive, Autofluor 339 inactive and A340 absorber inactive.
For COc1ccc(CCC(=O)Nc2nc3c(s2)CN(C)CC3)cc1OC the results were Spn DPM-DC inh inactive, PMK inhibit inactive, NADH coupling inactive, MK inhibit inactive, Autofluor 339 inactive and A340 absorber inactive.
CN1CCN(c2nc(-c3ccccc3)c3cc(Cl)ccc3n2)CC1 was read as Spn DPM-DC inh inactive, PMK inhibit inactive, NADH coupling inactive, MK inhibit inactive, Autofluor 339 inactive and A340 absorber inactive.
For Cc1nc(NCCCO)c(C#N)c2c1COC(C)(C)C2 the results were PMK inhibit inactive, NADH coupling inactive, MK inhibit inactive, Autofluor 339 2.3 and A340 absorber inactive.
Screening CC(=O)c1cccc(NC(=O)NC(C)c2ccncc2)c1 (centres undefined) returned Spn DPM-DC inh inactive, PMK inhibit inactive, NADH coupling inactive, MK inhibit inactive, Autofluor 339 inactive and A340 absorber inactive.
`CN(C)c1ccc(CNCCC2(O)CCOC(C)(C)C2)cc1` (centres undefined) gave Spn DPM-DC inh inactive, PMK inhibit 61, NADH coupling inactive, MK inhibit 41, Autofluor 339 inactive and A340 absorber inactive.
Cn1c(=O)c2c(-c3ccccc3)n3c4ccccc4ncc3c2n(C)c1=O was read as PMK inhibit inactive, NADH coupling inactive, MK inhibit inactive, Autofluor 339 3.9 and A340 absorber inactive.
COCCCNC(=O)C1C2C=CC3(CN(Cc4ccc(C)cc4)C(=O)C13)O2 (centres undefined) was read as Spn DPM-DC inh inactive, PMK inhibit 25, NADH coupling inactive, MK inhibit inactive, Autofluor 339 inactive and A340 absorber inactive.
